Source: ChEMBL document CHEMBL1961873, “Compounds: GSK PKIS; Assays: Nanosyn kinase panel” (2012)

Legend:
[1] = target: Ribosomal protein S6 kinase alpha-6 (Homo sapiens) (UniProt Q9UK32); settings: at 1 µM;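 also: each value is a mean inhibition of RSK4 from a GSK PKIS panel screen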
[2] = target: T1, Serine/threonine-protein kinase Sgk1 (Homo sapiens) (UniProt O00141); settings: at 0.1 µM
T1 sequence (whole entry): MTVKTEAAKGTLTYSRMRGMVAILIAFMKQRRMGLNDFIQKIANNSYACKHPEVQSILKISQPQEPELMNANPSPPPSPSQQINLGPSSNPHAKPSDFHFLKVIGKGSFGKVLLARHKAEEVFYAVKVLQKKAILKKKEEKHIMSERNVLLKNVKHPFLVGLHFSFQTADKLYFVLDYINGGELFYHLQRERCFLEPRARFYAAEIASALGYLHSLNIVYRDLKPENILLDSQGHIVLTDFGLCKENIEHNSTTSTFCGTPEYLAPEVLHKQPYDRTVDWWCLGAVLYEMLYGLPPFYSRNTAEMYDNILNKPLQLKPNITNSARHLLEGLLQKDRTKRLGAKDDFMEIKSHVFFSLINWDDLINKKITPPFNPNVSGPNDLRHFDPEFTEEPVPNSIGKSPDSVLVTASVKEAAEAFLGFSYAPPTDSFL

[3] = target: T1, Serine/threonine-protein kinase Sgk1 (Homo sapiens); settings: at 1 µM
[4] = target: T2, Serine/threonine-protein kinase Sgk2 (Homo sapiens) (UniProt Q9HBY8); settings: at 0.1 µM
T2 sequence (whole entry): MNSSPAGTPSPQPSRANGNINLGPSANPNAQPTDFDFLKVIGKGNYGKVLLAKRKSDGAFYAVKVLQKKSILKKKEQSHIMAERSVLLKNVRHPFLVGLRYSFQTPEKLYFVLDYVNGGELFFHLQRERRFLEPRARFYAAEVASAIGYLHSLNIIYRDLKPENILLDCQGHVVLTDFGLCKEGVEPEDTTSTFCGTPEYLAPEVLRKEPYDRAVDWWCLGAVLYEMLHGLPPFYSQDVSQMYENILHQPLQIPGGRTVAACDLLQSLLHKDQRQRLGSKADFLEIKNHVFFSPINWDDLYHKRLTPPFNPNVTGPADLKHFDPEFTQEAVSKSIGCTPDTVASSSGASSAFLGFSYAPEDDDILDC

[5] = target: T2, Serine/threonine-protein kinase Sgk2 (Homo sapiens); settings: at 1 µM
[6] = target: T3, Serine/threonine-protein kinase Sgk3 (Homo sapiens) (UniProt Q96BR1); settings: at 0.1 µM
T3 sequence (whole entry): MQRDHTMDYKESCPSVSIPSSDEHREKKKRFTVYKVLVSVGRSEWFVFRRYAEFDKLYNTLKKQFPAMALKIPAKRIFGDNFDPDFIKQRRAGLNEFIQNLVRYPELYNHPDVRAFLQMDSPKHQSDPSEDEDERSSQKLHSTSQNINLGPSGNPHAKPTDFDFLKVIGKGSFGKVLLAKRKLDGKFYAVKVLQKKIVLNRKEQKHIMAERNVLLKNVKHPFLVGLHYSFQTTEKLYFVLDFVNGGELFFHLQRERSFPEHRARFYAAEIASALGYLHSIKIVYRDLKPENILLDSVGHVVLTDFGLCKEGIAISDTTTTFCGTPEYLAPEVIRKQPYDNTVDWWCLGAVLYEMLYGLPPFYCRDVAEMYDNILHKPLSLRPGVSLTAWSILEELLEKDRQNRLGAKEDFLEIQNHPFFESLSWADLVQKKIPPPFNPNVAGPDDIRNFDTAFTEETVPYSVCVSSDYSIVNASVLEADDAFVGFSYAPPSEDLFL

[7] = target: T3, Serine/threonine-protein kinase Sgk3 (Homo sapiens); settings: at 1 µM
[8] = target: 5'-AMP-activated protein kinase catalytic subunit alpha-1 (Homo sapiens) (UniProt Q13131); settings: at 0.1 µM
5'-AMP-activated protein kinase catalytic subunit alpha-1 (Homo sapiens), sequence (Q13131 whole entry, looked up): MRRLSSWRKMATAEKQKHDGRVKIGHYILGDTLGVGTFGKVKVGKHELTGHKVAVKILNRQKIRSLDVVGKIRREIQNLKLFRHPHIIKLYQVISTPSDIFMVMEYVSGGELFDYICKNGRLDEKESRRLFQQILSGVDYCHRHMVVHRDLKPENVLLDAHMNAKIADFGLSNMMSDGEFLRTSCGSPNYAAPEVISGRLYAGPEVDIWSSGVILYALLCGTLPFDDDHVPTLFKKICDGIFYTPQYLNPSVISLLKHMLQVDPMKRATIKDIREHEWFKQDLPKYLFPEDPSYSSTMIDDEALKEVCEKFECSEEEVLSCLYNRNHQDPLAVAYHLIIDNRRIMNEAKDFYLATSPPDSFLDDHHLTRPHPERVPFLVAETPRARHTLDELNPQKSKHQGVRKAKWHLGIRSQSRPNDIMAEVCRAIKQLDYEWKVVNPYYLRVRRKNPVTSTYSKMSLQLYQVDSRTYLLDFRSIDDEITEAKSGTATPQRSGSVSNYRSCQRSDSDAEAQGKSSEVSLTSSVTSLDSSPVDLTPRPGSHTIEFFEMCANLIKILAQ

[9] = target: 5'-AMP-activated protein kinase catalytic subunit alpha-1 (Homo sapiens) (UniProt Q13131); settings: at 1 µM
[10] = target: 5'-AMP-activated protein kinase catalytic subunit alpha-2 (Homo sapiens) (UniProt P54646); settings: at 0.1 µM
5'-AMP-activated protein kinase catalytic subunit alpha-2 (Homo sapiens), sequence (P54646 whole entry, looked up): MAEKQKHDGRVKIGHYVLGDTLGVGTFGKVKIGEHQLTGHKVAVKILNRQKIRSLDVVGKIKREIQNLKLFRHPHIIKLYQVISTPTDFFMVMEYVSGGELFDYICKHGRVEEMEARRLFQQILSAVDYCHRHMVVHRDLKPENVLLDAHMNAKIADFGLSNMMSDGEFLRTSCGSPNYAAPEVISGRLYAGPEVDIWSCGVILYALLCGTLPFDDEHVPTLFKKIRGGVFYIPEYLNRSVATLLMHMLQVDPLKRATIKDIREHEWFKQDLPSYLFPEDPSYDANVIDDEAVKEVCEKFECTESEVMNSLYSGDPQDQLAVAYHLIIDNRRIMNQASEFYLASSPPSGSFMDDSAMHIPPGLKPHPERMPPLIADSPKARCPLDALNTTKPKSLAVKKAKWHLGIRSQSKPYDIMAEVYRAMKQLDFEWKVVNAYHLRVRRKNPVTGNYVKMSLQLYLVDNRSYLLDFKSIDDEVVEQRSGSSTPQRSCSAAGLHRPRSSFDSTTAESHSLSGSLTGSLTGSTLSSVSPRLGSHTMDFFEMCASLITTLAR

[11] = target: 5'-AMP-activated protein kinase catalytic subunit alpha-2 (Homo sapiens) (UniProt P54646); settings: at 1 µM
[12] = target: T4, NUAK family SNF1-like kinase 1 (Homo sapiens) (UniProt O60285); settings: at 0.1 µM
T4 sequence (whole entry): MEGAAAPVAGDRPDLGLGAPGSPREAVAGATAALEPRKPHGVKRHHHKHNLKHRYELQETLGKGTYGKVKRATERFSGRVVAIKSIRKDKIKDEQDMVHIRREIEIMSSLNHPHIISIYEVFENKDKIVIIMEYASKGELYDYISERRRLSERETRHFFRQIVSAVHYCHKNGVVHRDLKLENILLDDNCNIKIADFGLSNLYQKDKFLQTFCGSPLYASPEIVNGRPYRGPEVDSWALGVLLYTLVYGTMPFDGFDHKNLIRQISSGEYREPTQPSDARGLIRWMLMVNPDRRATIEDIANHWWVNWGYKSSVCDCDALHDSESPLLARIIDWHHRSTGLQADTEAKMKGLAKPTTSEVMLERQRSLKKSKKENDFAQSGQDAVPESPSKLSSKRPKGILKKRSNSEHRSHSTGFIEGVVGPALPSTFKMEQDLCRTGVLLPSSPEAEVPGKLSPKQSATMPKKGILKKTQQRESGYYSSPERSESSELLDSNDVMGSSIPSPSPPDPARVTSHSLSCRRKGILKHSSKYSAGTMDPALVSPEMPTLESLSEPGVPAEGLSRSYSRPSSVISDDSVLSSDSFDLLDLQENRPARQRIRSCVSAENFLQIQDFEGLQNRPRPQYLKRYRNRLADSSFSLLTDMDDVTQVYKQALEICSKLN

[13] = target: T4, NUAK family SNF1-like kinase 1 (Homo sapiens); settings: at 1 µM
[14] = target: T5, Serine/threonine-protein kinase BRSK1 (Homo sapiens) (UniProt Q8TDC3); settings: at 0.1 µM
T5 sequence (whole entry): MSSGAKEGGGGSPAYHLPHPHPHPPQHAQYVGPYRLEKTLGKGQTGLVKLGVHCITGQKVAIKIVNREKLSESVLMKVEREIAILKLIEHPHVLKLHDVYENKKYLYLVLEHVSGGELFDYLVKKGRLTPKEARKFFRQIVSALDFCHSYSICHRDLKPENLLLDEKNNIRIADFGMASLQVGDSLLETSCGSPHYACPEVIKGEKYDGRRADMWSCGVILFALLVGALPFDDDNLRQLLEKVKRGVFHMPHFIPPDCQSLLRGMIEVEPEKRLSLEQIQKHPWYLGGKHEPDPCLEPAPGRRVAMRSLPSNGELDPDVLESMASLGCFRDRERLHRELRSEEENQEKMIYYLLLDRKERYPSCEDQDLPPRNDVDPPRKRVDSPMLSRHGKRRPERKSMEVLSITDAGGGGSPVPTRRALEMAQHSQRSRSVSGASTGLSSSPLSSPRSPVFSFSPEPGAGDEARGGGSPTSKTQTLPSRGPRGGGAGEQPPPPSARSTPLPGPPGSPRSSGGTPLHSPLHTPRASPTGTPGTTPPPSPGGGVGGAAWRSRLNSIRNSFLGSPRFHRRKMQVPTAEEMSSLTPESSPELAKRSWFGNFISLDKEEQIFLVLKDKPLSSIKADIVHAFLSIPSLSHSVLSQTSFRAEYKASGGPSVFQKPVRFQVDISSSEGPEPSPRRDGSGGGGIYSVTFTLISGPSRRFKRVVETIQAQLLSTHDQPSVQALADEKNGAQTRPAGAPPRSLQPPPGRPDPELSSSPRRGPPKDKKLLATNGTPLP

[15] = target: T5, Serine/threonine-protein kinase BRSK1 (Homo sapiens); settings: at 1 µM
[16] = target: T6, Serine/threonine-protein kinase BRSK2 (Homo sapiens) (UniProt Q8IWQ3); settings: at 0.1 µM
T6 sequence (whole entry): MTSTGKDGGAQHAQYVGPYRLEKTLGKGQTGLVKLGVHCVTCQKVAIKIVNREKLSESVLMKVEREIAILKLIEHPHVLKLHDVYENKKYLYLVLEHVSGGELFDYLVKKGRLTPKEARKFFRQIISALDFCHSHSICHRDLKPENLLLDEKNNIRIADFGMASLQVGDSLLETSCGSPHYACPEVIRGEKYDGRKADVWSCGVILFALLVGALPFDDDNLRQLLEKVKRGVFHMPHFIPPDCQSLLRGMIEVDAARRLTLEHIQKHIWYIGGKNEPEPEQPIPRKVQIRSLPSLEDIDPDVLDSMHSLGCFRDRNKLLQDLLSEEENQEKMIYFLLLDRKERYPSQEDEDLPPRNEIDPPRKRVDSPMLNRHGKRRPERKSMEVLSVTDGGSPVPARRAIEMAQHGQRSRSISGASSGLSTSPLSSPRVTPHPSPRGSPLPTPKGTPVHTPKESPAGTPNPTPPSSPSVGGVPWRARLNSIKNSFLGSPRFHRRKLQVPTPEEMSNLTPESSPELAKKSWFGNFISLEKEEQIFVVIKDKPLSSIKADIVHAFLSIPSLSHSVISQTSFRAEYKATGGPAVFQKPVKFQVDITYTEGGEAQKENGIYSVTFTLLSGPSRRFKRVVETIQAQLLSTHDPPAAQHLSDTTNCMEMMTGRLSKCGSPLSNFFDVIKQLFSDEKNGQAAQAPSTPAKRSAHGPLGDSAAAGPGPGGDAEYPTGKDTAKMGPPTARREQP

[17] = target: T6, Serine/threonine-protein kinase BRSK2 (Homo sapiens); settings: at 1 µM
[18] = target: Calcium/calmodulin-dependent protein kinase type 1D (Homo sapiens) (UniProt Q8IU85); settings: at 0.1 µM
Calcium/calmodulin-dependent protein kinase type 1D (Homo sapiens), sequence (Q8IU85 whole entry, looked up): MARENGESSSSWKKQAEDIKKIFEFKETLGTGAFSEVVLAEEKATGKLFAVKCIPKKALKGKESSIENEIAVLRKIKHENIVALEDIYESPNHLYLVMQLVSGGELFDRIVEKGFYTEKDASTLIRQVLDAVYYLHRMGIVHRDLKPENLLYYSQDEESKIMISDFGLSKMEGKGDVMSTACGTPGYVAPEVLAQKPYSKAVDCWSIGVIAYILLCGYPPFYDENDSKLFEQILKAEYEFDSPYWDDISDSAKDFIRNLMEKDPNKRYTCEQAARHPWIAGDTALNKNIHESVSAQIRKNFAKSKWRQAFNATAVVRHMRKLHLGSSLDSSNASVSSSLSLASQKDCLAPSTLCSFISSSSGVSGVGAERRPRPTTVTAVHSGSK

[19] = target: Calcium/calmodulin-dependent protein kinase type 1D (Homo sapiens) (UniProt Q8IU85); settings: at 1 µM
[20] = target: Calcium/calmodulin-dependent protein kinase type II subunit alpha (Homo sapiens) (UniProt Q9UQM7); settings: at 0.1 µM;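 also: reported values are averages (mean inhibition of CAMK2A)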
Calcium/calmodulin-dependent protein kinase type II subunit alpha (Homo sapiens), sequence (Q9UQM7 whole entry): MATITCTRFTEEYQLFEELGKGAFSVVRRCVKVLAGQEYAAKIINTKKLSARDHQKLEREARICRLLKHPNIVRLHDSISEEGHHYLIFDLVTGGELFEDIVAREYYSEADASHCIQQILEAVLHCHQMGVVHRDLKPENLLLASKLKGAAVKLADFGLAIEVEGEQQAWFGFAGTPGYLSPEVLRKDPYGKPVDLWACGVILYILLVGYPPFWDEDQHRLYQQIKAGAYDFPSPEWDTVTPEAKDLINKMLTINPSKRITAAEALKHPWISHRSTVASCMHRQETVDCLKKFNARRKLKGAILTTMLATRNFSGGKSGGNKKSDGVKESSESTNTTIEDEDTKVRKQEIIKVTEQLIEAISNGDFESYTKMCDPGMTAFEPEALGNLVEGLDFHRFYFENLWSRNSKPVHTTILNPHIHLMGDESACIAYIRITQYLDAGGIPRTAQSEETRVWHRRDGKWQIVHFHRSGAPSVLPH

Ribosomal protein S6 kinase alpha-6 (Homo sapiens), sequence (Q9UK32 whole entry): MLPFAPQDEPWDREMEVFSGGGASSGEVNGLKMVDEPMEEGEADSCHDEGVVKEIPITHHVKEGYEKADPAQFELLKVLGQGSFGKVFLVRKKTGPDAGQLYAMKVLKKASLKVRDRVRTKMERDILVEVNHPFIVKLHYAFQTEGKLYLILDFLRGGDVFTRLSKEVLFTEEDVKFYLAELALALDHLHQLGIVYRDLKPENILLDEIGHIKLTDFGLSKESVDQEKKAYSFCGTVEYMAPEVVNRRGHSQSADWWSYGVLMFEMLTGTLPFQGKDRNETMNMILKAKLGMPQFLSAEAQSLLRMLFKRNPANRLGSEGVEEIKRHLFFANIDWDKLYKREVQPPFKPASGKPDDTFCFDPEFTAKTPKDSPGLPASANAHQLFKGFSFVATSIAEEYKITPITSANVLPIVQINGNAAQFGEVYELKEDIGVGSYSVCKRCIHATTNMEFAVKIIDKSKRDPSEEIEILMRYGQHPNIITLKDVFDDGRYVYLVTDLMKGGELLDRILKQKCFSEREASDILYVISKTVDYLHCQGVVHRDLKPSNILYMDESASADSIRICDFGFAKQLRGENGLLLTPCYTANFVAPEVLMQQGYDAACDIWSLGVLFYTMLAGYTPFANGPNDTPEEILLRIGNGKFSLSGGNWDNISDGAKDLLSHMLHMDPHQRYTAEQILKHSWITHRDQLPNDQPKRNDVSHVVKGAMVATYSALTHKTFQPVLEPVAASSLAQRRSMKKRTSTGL

Cc1cccc2c1NC(=O)/C2=N\Nc1ccc(S(N)(=O)=O)cc1
inhibition [1]: 2.27%
inhibition [2]: 0.42%
inhibition [3]: 3.23%
inhibition [4]: 2.93%
inhibition [5]: 3.69%
inhibition [6]: 0.3%
inhibition [7]: -0.24%
inhibition [8]: 2.8%
inhibition [9]: 4.3%
inhibition [10]: 0.95%
inhibition [11]: 4.04%
inhibition [12]: 4.52%
inhibition [13]: 19%
inhibition [14]: 1.12%
inhibition [15]: 3.16%
inhibition [16]: 0.94%
inhibition [17]: 4.49%
inhibition [18]: 0.23%
inhibition [19]: 1.75%
inhibition [20]: 4.56%

COc1cc2c(cc1Nc1nc(Nc3ccsc3C(N)=O)c3cc[nH]c3n1)N(C(=O)CN(C)C)CCC2(C)C
inhibition [1]: 49.6%
inhibition [2]: 3.7%
inhibition [3]: 4.59%
inhibition [4]: 2.95%
inhibition [5]: 2.79%
inhibition [6]: 2.75%
inhibition [7]: 4.25%
inhibition [8]: 6.5%
inhibition [9]: 7.07%
inhibition [10]: 6.92%
inhibition [11]: 7.54%
inhibition [12]: 5.54%
inhibition [13]: 9.13%
inhibition [14]: 4.27%
inhibition [15]: 6.36%
inhibition [16]: 4.89%
inhibition [17]: 4.71%
inhibition [18]: 5.46%
inhibition [19]: 30.8%
inhibition [20]: 4.03%

COc1cc2ncn(-c3cc(OCc4ccccc4C(F)(F)F)c(C(=O)N(C)C)s3)c2cc1OC
inhibition [1]: 0.1%
inhibition [2]: 0.62%
inhibition [3]: 1.02%
inhibition [4]: 1.9%
inhibition [5]: -0.51%
inhibition [6]: 0.08%
inhibition [7]: -0.88%
inhibition [8]: -0.68%
inhibition [9]: -0.02%
inhibition [10]: -0.26%
inhibition [11]: 1.18%
inhibition [12]: 1.04%
inhibition [13]: 14.8%
inhibition [14]: -0.38%
inhibition [15]: 2.7%
inhibition [16]: 0.49%
inhibition [17]: 8.59%
inhibition [18]: -0.9%
inhibition [19]: 0.6%
inhibition [20]: -1.75%

FC(F)(F)c1cccc(-c2nn3ncccc3c2-c2ccnc(Nc3ccc4c(c3)OCCO4)n2)c1
inhibition [1]: 2.56%
inhibition [2]: 1.35%
inhibition [3]: 1.1%
inhibition [4]: -3.49%
inhibition [5]: 0.76%
inhibition [6]: 5.14%
inhibition [7]: 1.47%
inhibition [8]: 1.41%
inhibition [9]: 0.35%
inhibition [10]: 0.93%
inhibition [11]: 4.13%
inhibition [12]: 1.51%
inhibition [13]: 5.87%
inhibition [14]: 3.69%
inhibition [15]: 2.81%
inhibition [16]: 2.37%
inhibition [17]: 2.54%
inhibition [18]: -0.54%
inhibition [19]: 1.75%
inhibition [20]: 1.98%

O=S(=O)(CCNCc1ccc(-c2ccc3ncnc(Nc4ccc(OCc5cccc(F)c5)c(Cl)c4)c3c2)o1)c1ccccc1
inhibition [1]: 1.81%
inhibition [2]: 4.12%
inhibition [3]: 4.02%
inhibition [4]: 4.25%
inhibition [5]: 7.28%
inhibition [6]: 6.67%
inhibition [7]: 5.71%
inhibition [8]: 7.7%
inhibition [9]: 5.94%
inhibition [10]: 3.89%
inhibition [11]: 4.37%
inhibition [12]: 0.36%
inhibition [13]: 2.65%
inhibition [14]: -0.02%
inhibition [15]: 4.07%
inhibition [16]: 3.29%
inhibition [17]: 3.94%
inhibition [18]: 1.31%
inhibition [19]: 1.55%
inhibition [20]: 4.23%

Fc1ccc(-c2nn3ncccc3c2-c2ccnc(Nc3ccc4c(c3)OCCO4)n2)cc1
inhibition [1]: 5.49%
inhibition [2]: 3.85%
inhibition [3]: 3.42%
inhibition [4]: 0.17%
inhibition [5]: 0.65%
inhibition [6]: 4.45%
inhibition [7]: 0.8%
inhibition [8]: 3%
inhibition [9]: 1.48%
inhibition [10]: 3.53%
inhibition [11]: 4.39%
inhibition [12]: -3.69%
inhibition [13]: -0.79%
inhibition [14]: 0.48%
inhibition [15]: -0.53%
inhibition [16]: 0.21%
inhibition [17]: -0.44%
inhibition [18]: -0.07%
inhibition [19]: 8.91%
inhibition [20]: 3.81%
